Records with an inconclusive call do not appear. The source made the active and inactive calls. Calls follow the shape of the dose curve; as a rule, active = well fitted inhibition curve with a large enough effect; inconclusive = small, poorly fitted or top-dose-only effect; inactive = no such curve, though single readings can be large or run the other way.
assay: Primary qHTS for small molecule stabilizers of the endoplasmic reticulum resident proteome: Secreted ER Calcium Modulated Protein (SERCaMP) assay (AID 1508630); conditions: SH-SY5Y GLuc-SERCaMP (Gaussia luciferase released on ER calcium loss) secretion, thapsigargin, luminescence; series mostly up to 38.4 µM
Description: Assay Provider: Brandon K. Harvey Ph.D.
National Institute on Drug Abuse, National Institutes of Health, Baltimore, MD
Endoplasmic reticulum (ER) dysregulation is associated with human pathologies including neurodegenerative, cardiovascular, muscular, and diabetic conditions. Maintenance of ER calcium is critical for functions of the ER and its depletion can lead to loss of ER resident proteins, in a process termed exodosis. Therapeutic compounds capable of attenuating the redistribution of ER proteins under pathological conditions may slow or stop disease progression. To identify such compounds, we performed a quantitative high-throughput screen (qHTS) using the SERCaMP assay, which monitors secretion of ER resident proteins triggered by calcium depletion.
SERCaMP was initially developed as a reporter of ER calcium homeostasis using a Gaussia luciferase with a modified signal peptide and carboxy-terminus (GLuc-SERCaMP), modifications that confer secretion of the reporter in response to ER calcium depletion (Henderson et al., 2014). The assay was used to screen 9,501 compounds, including a collection of drugs approved by the FDA (US), EMA (EU), NHI (Japan), and HC (Canada) regulatory agencies (Huang et al., 2011). Since the SERCaMP reporter reflects the exodosis phenomenon (Trychta et al., 2018a), compounds identified in the screen have the potential to prevent exodosis by different mechanisms such as stabilizing ER calcium or augmenting ERS retrieval.
1. Henderson, M.J., Wires, E.S., Trychta, K.A., Richie, C.T., and Harvey, B.K. (2014). SERCaMP: a carboxy-terminal protein modification that enables monitoring of ER calcium homeostasis. Mol Biol Cell 25, 2828-2839.
2. Huang, R., Southall, N., Wang, Y., Yasgar, A., Shinn, P., Jadhav, A., Nguyen, D.T., and Austin, C.P. (2011). The NCGC pharmaceutical collection: a comprehensive resource of clinically approved drugs enabling repurposing and chemical genomics. Sci Transl Med 3, 80ps16.
3. Trychta, K.A., Back, S., Henderson, M.J., and Harvey, B.K. (2018a). KDEL Receptors Are Differentially Regulated to Maintain the ER Proteome under Calcium Deficiency. Cell Rep 25, 1829-1840 e1826.
SEQUENCE No. (1, 2, 3, etc.); […] (e.g., Cells, Incubation, Reagent, etc.); VALUE and DESCRIPTION.
1; Reagent; 5 uL; 1000 SH-SY5Y cells per wells
3; Compound; 23 nL; Control inhibitor / compound library
5; Reagent; 100 nM; Thapsigargin
7; Reagent; 1 uL; 0.5x coelenterazine
8; Detection; Luminescence; ViewLux imaging system
NOTES (numbers refer to sequence above)
1; SH-SY5Y human neuroblastoma cells stably expressing GLuc-SERCaMP (SH-SY5Y-GLuc-ASARTDL) cells were seeded in 1,536 well white tissue culture treated plates (Corning, Cat# 7464) in DMEM-high glucose-sodium pyruvate (ThermoFisher Scientific, Cat #10569) supplemented with 10% bovine growth serum (Hyclone), 10 U/ml penicillin (Gibco), 10 ug/ml streptomycin (Gibco), and 20 mM HEPES.
2; Assay plates were incubated for 5 hour at 37C in a humidified incubator containing 5% CO2.
3; qHTS libraries (23 nl, final concentrations of 1.53 uM, 7.67 uM, 38.3 uM) or controls (neutral control: DMSO, positive control: dantrolene) were added using a Kalypsis pin-tool Robotic System equipped with 1536 pinheads.
4; Cells were then incubated for 16 hours at 37C, 5% CO2.
5; Thapsigargin was added at 100 nM to deplete ER calcium stores.
6; Cells were incubated for 4 hour (37 °C, 5% CO2)
7; Gaussia luciferase in the medium was measured by adding 1 ul of 0.5x coelenterazine (final concentration 0.07x) prepared in Gaussia Luciferase Glow Assay Buffer (Pierce), without addition of the Cell Lysis Buffer Reagent.
8; Luminescence was measured using a ViewLux […] CCD imaging system (Perkin Elmer) equipped with clear filters. […] The same controls were also used for the calculation of the Z' factor, a measure of assay quality control, as previously described (Zhang et al., 1999). […]

outcome, inactive:
CCNc1ncc2nc(-c3ccc(F)cc3)c(=O)n(Cc3ccc(F)cc3)c2n1
N#Cc1cccc(NC(=O)N2CCCC3(CCN(S(=O)(=O)c4ccccc4)CC3)C2)c1
COc1ccc(C(=O)N2CCC[C@@]3(CCN(C(=O)Nc4cccc(C#N)c4)C3)C2)cc1
N#Cc1cccc(-c2cncnc2NCc2cccnc2)c1
CCNc1ncc2nc(-c3ccc(F)cc3)c(=O)n(-c3ccccc3)c2n1
N#Cc1ccc(CN2CC3(CCN(C(=O)c4ccco4)CC3)C2)cc1
O=C(c1cccc(F)c1)N1CCC2(CCCN(C(c3ccccc3)c3ccccc3)C2)CC1
N#CCCn1c(=O)c(-c2cccs2)nc2cnc(Nc3ccccc3)nc21
COc1cccc(-c2cncnc2NCc2cccc(C)c2)c1
CC(=O)NCCNc1nc(-c2ccc3c(c2)OCO3)nc2ccccc12
CCNc1ncc2nc(-c3ccc(OC)cc3)c(=O)n(Cc3cccc(OC)c3)c2n1
COc1cccc(Cn2c(=O)c(-c3cn(C)c4ccccc34)nc3cncnc32)c1
COCCn1c(=O)cnc2cnc(OCc3ccccc3)nc21
COc1ccc(C(=O)N2CCC3(CCN(Cc4ccccc4)CC3)CC2)cc1
O=C(Nc1ccccc1)N1CCCC2(CCN(S(=O)(=O)c3ccccc3)CC2)C1
Cn1c(=O)c(CCc2ccccc2)nc2cnc(N3CCOCC3)nc21
O=C(c1csnn1)N1CCC2(CC1)CCN(c1cccc(-c3ccccc3)c1)CC2
Cc1cnc(CNc2ncnc3ccc(-c4ccc(C(=O)N(C)C)cc4)cc23)cn1
Cn1cccc1C(=O)N1CCC2(CCCN(c3ccncc3)C2)CC1
COCCn1c(=O)c(-c2cc(F)cc(F)c2)nc2cnc(OCc3ccccc3)nc21
CC(C)NC(=O)N1CC[C@@]2(CCCN(C(=O)c3ccncc3)C2)C1
COCCn1c(=O)c(-c2cccc(Cl)c2)nc2cncnc21
CCCCCCCNS(=O)(=O)c1cccc2c(Cl)cccc12
COC(=O)N1CCC2(CCN(C(=O)Nc3ccc(OC)cc3)CC2)CC1
COc1cccc(Nc2ncc3nc(CCc4ccccc4)c(=O)n(Cc4cccs4)c3n2)c1
Cc1cnc(CNc2nc(-c3ccc(N(C)C)cc3)nc3ccccc23)cn1
Cc1cnc(CNc2cc(-c3ccc4c(c3)OCO4)ncn2)cn1
Cn1cccc1C(=O)N1CCC2(CCCN(c3ncccn3)C2)CC1
CS(=O)(=O)Nc1cccc(-c2cncnc2-n2ccnc2)c1
N#Cc1cccc(-c2nccc(NCc3cccnc3)n2)c1
c1cncc(CNc2nc(-c3ccc4c(c3)OCO4)nc3ccccc23)c1
c1csc(CNc2nc(-c3ccoc3)nc3ccccc23)c1
COc1ccc(-n2c(=O)c(-c3cccc(F)c3)nc3cncnc32)cc1
COc1ccccc1CNc1ncncc1-c1ccc(C(=O)N(C)C)cc1
COc1ccc(-c2nc3cnc(N(C)C)nc3n(C[C@H]3CCCO3)c2=O)cc1
O=C(Nc1ccccc1)N1CC[C@@]2(CCCN(C(=O)c3ccncc3)C2)C1
Cc1noc(C)c1-c1cncnc1-n1ccnc1
O=C(c1cccc(F)c1)N1CCC[C@@]2(CCN(c3ccccc3)C2)C1
CN(C)C(=O)c1ccc(-c2ccc3ncnc(NCCN4CCOCC4)c3c2)cc1
Cc1cccc(CNc2ccnc(-c3ccccc3Cl)n2)c1
